ALOX15 inhib: blocks human 15-lipoxygenase activity | P16050 | purified 15hLO-1, xylenol orange hydroperoxide absorbance | Potency, µM (series often up to 57.1 µM), without a hit: top-dose activity change, negative = inhibition, actives largely listed as inhibitors | 1.4% of 74,000 active | AID 887; further: on the % scale 0 is the no-effect control and ±100 the full control effect; nearly all actives have a fitted effect of over 55% in size
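Inhibition is scored from a chromogenic endpoint. After 15 min enzyme-compound contact, arachidonic acid (50 uM final) reacts 6 min with 40 nM 15hLO-1 at room temperature, then Fe-XO reagent is added for 30 min and absorbance ratio recorded.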
Tau filament bind: binds recombinant human tau filaments. recombinant tau filaments, thioflavin S fluorescence, 15 h; filaments grown with octadecylsulfate alongside compound. Potency, µM (titrated, usually from 57.1 µM), for inactives: at the highest dose activity change, negative = inhibition. 2% of 71,000 active;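 further: on the % scale 0 is the no-effect control and ±100 the full control effect; actives lower thioflavin S fluorescence by blocking filaments or displacing dye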
Target sequence (P10636 whole entry, looked up): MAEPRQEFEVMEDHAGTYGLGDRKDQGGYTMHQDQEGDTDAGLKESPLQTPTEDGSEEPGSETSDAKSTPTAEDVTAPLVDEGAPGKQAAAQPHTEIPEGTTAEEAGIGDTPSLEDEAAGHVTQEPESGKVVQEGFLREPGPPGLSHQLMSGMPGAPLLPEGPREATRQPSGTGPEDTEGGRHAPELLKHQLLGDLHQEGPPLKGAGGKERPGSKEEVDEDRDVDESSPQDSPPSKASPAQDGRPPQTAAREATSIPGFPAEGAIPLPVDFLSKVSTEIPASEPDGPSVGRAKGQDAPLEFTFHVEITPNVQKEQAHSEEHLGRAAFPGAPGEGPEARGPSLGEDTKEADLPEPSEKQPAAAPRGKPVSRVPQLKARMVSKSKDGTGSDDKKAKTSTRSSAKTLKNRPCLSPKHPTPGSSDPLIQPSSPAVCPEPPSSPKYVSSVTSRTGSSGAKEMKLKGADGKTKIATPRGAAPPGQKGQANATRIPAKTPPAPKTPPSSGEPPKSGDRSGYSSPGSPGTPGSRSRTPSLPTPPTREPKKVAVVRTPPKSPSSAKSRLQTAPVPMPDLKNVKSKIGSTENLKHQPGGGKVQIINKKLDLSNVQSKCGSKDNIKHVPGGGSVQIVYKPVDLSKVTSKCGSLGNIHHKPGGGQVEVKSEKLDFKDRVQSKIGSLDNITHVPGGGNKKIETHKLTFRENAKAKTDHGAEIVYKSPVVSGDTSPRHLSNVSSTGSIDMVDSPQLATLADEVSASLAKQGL
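His-tagged recombinant human tau (exons 2, 3 and 10 included), 1 uM, was induced to fibrillize by 30 uM sodium octadecylsulfate with compound present. After 15 h at 37 C, thioflavine S fluorescence (ex 450, em 510 nm) was read.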
Hsp90 Hop PPI: changes Hsp90-Hop TPR2A binding signal, up or down; AlphaScreen TPR2A-His6 binding biotin-Hsp90 C-terminal peptide; Potency, µM (titrated, usually from 57 µM), for inactives: top-dose activity change, negative = inhibition; 0.44% of 71,000 active; active means well fitted curve in either direction with a large enough effect; inconclusive means small, poorly fitted or top-dose-only effect, or another doubt; further: on the % scale 0 is the no-effect control and ±100 the full control effect
USP2a inhib: inhibitors of human ubiquitin-specific protease USP2a | 0.1% of 60,000 active | USP2a enzymatic assay, qHTS inhibition | Potency, µM (series often up to 38.3 µM), inactives show at the top dose activity change, negative = inhibition, actives largely listed as inhibitors | O75604; further: nearly all actives have a fitted effect of over 60% in size
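USP2 core (20nM final) preincubated 30 min RT with compound, then Ub-PLA2 20nM and NBD C6-HPC 20uM final added; buffer 20mM Tris-HCl pH 8.0, 2mM CaCl2. Fluorescence Ex 460/Em 535 read at 0 and 2.5 h; normalized to NEM.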
* hit, by the source's call; i = inactive; ? = inconclusive; · = not tested or not shown; ! = not active in a repeat; [ ] = another dose, or the depositor's remark. Sampled rows, rich in hits. Any-hit rate of the full collection: about 3.2%. Unless noted, the call rests on the fitted dose curve; in most records, active means well fitted curve in the direction sought with a large enough effect; inconclusive means small, poorly fitted or top-dose-only effect, or another doubt; inactive means no such curve, though single readings can be large; an effect the other way counts as inactive or inconclusive. Potency means the concentration at half of the fitted maximal effect.

SMILES	ALOX15 inhib	Tau filament bind	Hsp90 Hop PPI	USP2a inhib
O=c1c(-c2ccc(Cl)cc2)nc2cncnc2n1Cc1ccccc1	-17%	?	-7%	107%
COc1ccc(N2CSC3=C(C#N)C(c4cc(OC)ccc4OC)CC(=O)N3C2)c(OC)c1 (configuration not stated)	?	25µM*	?	·
N#C/C(=C\c1ccc(O)c(O)c1)C(=O)OCCc1cccs1	?	-29%	4µM*	·
c1ccc2c(c1)CCC[C@H]2C1=NCCN1	-6%	1%	-2%	0%
CC(C)CNC1=CC(=O)CC(c2ccco2)C1 (configuration not stated)	10µM*	-23%	-5%	25%
CCN(CC)S(=O)(=O)c1cccc(-c2nnc(SCC(=O)c3cc(C)n(C)c3C)o2)c1	5%	-4%	-2%	19%
O=S(=O)(c1ccccc1)N1CCC2(CCCN(Cc3ccncc3)C2)CC1	-1%	-5%	-3%	62%
CC[C@H](C(=O)[C@H](C)[C@H](O)[C@H](C)CCc1ccc(C)c(O)c1C(=O)O)[C@H]1O[C@](CC)([C@@H]2CC[C@@](O)(CC)[C@H](C)O2)C[C@H]1C	1%[25.6 µM]	2%[25.6 µM]	-7%[26 µM]	16%[17.1 µM]
CN1CCN(c2ncc3nc(-c4cc(F)cc(F)c4)c(=O)n(Cc4cccs4)c3n2)CC1	2%	3.2µM*	-5%	209%
COc1ccccc1NC(=O)N1CCN(c2cccc(C(F)(F)F)c2)CC1	40µM*	2%	?	?
CN1CCN(CCCN2c3ccccc3Sc3ccc(Cl)cc32)CC1	?	?	-2%[26 µM]	48%
CCN(CC)CC[n+]1ccc2c(C)c3[nH]c4ccc(O)cc4c3c(C)c2c1	?	4µM*	?	·
Cc1noc(C)c1-c1nc(Nc2ccc(F)cc2)c2ccccc2n1	16µM*	-16%	1%	58%
Oc1ccc(C(=S)N2CCCCC2)cc1Cl	-16%	-5%	-4%	-10%
CCOC(=O)CSc1cccc2cccnc12	-21%	-7%	16µM*	6%
CCN(CCCNC(=O)C1CCN(S(=O)(=O)c2cccc3nonc23)CC1)Cc1ccccc1	-7%	20µM*	-7%	5%
O=C1C(Cl)=C(NC2CCc3ccccc32)C(=O)c2ncccc21 (configuration not stated)	-17%	25µM*	?	·
FC(F)(F)c1ccccc1-c1cc(N2CCNCC2)ncn1	0%	3%	1%	0%
O=C(c1cc(-c2ccncc2)nc2ccc(Br)cc12)N1CCN(c2ccccn2)CC1	-8%	32µM*	-13%	53%
CCNC(=O)[C@@H]1O[C@@H](n2cnc3c(N)nc(NCCc4ccc(CCC(=O)O)cc4)nc32)[C@H](O)[C@@H]1O	30%	-17%	?	8%
CCN(CC)S(=O)(=O)c1cccc(-c2nnc(C(=O)c3ccc(C(F)(F)F)cc3)o2)c1	-8%	16µM*	-10%	35%
COC(=O)c1ccc2c(c1)NC(=O)C1CCCN21 (configuration not stated)	7.9µM*	-21%	-8%[2.3 µM]	·
COc1ccc(N2CCN(c3oc(COc4ccccc4)nc3C#N)CC2)cc1	-6%	?	13µM*	-8%
CCc1ccc2oc(-c3cc(N=Cc4cccc(OC)c4O)ccc3O)nc2c1	-9%	13µM*	-7%	231%
O=C1C2C3C=CC(C3)C2C(=O)N1CNc1ccc(O)cc1 (configuration not stated)	?	16µM*	-12%	191%
SMILES	ALOX15 inhib	Tau filament bind	Hsp90 Hop PPI	USP2a inhib
Cn1cc(-c2nc3cnc(Oc4cccc(Cl)c4)nc3n(C3CC3)c2=O)c2ccccc21	9%	8%	?	154%
N#Cc1ccsc1NC(=O)CSc1ncnc2ccccc12	-3%	20µM*	-7%	27%
O=C(/C=C\c1ccc(O)c(O)c1)O[C@H]1C[C@@](O)(C(=O)O)C[C@H](O)[C@@H]1O	·	?	-5%	·
O=C(/C=C/c1ccc(O)c(O)c1)OCCc1ccccc1	0.5µM*	·	·	17%
c1ccc(CNc2nc(-c3ccoc3)nc3ccccc23)cc1	-29%	16µM*	-8%	95%
Cc1ccc(C(=O)C2CCN(CC(=O)Nc3ccc4c(c3)OCCO4)CC2)cc1	9%	-17%	-2%	·
COc1ccc(Oc2ncc3ncc(=O)n(C4CC4)c3n2)cc1	6%	-4%	0%	34%
CC(=O)Nc1cc(CN2CCCCC2)c(O)c2ncccc12	52%[11.4 µM]	-13%[11.4 µM]	4µM*	·
COc1cc(-c2ccc(N=C=O)c(OC)c2)ccc1N=C=O	2%	16µM*	-16%	·
C[Si](C)(C)C#Cc1ccccc1NC(=S)Nc1ccccc1	·	?	-15%	·
COC(=O)[C@]1(C)CCC(c2ccc(C)cc2)=C(CC(=O)O)C1	9%[11.4 µM]	5%[11.4 µM]	0%[11 µM]	·
CC1=CC(=O)[C@@H]2C[C@H]1C2(C)C	5%[25.6 µM]	·	·	·
COc1cc2cc(CN(Cc3nnnn3Cc3ccco3)C3CCCCC3)c(=O)[nH]c2cc1OC	13µM*	329%	?	245%
COc1ccc(NS(=O)(=O)c2ccc(I)cc2)cc1N1CCN(C)CC1	?	40µM*	?	·
C=C[C@@]1(C)CC(=O)[C@@]2(O)[C@@]3(C)[C@H](O)CCC(C)(C)[C@@H]3[C@H](O)[C@H](OC(C)=O)[C@]2(C)O1	-7%	-8%	4%	6%
COc1ccccc1CNc1ncncc1-c1ccoc1	10µM*	-8%	?	38%
CC(=O)Oc1ccc(/C=C\C(=O)C[C@@H]2O[C@@H](Oc3cc(OC(C)=O)c4c(c3)O[C@@H](c3ccc(OC(C)=O)cc3)CC4=O)[C@H](OC(C)=O)[C@H](OC(C)=O)[C@@H]2OC(C)=O)cc1	·	?	3%	·
O=C1C(C=NCc2ccco2)=C(O)c2ccccc21	-7%	25µM*	-8%	8%
CCCC1C(C(=O)OCC)=C(C)NC(C)=C1C(=O)OCC	-3%	·	·	·
O=Nc1c(-c2c(O)[nH]c3cc(Br)ccc23)[nH]c2ccccc12	-25%	·	·	13µM*
COC1=Cc2c(ccc3ccc(=O)oc23)OC1(C)C	32µM*	-2%	6%	-9%
COCCn1c(=O)c(-c2ccc(Cl)cc2)nc2cnc(Oc3cccc(Cl)c3)nc21	-6%	-11%	-2%	50%
COc1cccc(Cn2c(=O)c(C)nc3cnc(OCc4ccccc4)nc32)c1	-5%	32µM*	4%	-8%
Oc1ccc(Nc2nc(-c3ccc(O)cc3)cs2)cc1	?	?	-27%	?
O=C(O)CCC(C(=O)O)n1c(O)c(C2=c3ccccc3=NC2=O)sc1=S (configuration not stated)	10µM*	-4%	2%	4%
SMILES	ALOX15 inhib	Tau filament bind	Hsp90 Hop PPI	USP2a inhib
CCCCOc1ccc(-c2ncc(Cl)cn2)cc1	1%[11.4 µM]	15%[11.4 µM]	4%[11 µM]	-1%[7.66 µM]
O=C(c1cc(C(F)(F)F)cc(C(F)(F)F)c1)N1CCC2(CC1)CN(c1ncccn1)C2	-4%	-6%	1%	61%
CCSC1=NC(=O)/C(=C2/C=Cc3ccccc3N2CC)S1	-15%	4µM*	?	·
COc1ccc(C2CC(=O)N3CN(c4ccc(C)c(Cl)c4)CSC3=C2C#N)cc1OC (configuration not stated)	3.2µM*	-14%	-7%	·
CCCn1c(C)nc2c(Nc3ccccc3)nc(C)nc21	1%	0%	-1%	·
CCOc1ccc2nc(NS(C)(=O)=O)sc2c1	-12%	16µM*	-1%	28%
Cc1ccc(NC(=O)COC(=O)c2ccc3c(c2)NC(=O)C2CCCN32)cc1 (configuration not stated)	-7%	87%	-3%	32%
CC(C)(C)N=C1NC(=NC(C)(C)C)c2ccccc21	0%	2.5µM*	-1%	-6%
COc1ccc(NC(=O)Cc2nc3ccccc3[nH]2)cc1	11%	-11%	-2%	15%
Fc1ccc(Nc2ncncc2-c2ccoc2)cc1	-5%	17%	-3%	30%
